Assay [1] addresses Calcium/calmodulin-dependent protein kinase type II subunit alpha (Homo sapiens) (UniProt Q9UQM7). As to conditions: at 1 µM.
Assay [2] addresses Calcium/calmodulin-dependent protein kinase type II subunit delta (Homo sapiens) (UniProt Q13557). As to conditions: at 0.1 µM.
For assay [3] the target is unchanged. As to conditions: at 1 µM.
The target in assay [4] is T1, Calcium/calmodulin-dependent protein kinase type IV (Homo sapiens) (UniProt Q16566).
T1 sequence (whole entry): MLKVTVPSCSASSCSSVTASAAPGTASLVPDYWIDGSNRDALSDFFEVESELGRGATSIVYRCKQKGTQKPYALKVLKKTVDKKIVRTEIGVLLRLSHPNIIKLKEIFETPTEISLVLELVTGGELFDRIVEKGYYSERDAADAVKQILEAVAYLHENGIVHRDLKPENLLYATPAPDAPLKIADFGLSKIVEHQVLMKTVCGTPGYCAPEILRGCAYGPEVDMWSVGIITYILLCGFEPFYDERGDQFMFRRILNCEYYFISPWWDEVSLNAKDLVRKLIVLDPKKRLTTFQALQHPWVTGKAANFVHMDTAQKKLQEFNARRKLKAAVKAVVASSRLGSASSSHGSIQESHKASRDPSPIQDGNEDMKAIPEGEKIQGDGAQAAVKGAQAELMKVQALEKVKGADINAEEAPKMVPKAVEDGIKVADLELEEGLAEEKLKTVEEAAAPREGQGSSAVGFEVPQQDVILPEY
Particulars: at 0.1 µM.

In assay [5] the target is T1, Calcium/calmodulin-dependent protein kinase type IV (Homo sapiens). Particulars: at 1 µM.
In assay [6] the target is T2, Serine/threonine-protein kinase Chk1 (Homo sapiens) (UniProt O14757).
T2 sequence (whole entry): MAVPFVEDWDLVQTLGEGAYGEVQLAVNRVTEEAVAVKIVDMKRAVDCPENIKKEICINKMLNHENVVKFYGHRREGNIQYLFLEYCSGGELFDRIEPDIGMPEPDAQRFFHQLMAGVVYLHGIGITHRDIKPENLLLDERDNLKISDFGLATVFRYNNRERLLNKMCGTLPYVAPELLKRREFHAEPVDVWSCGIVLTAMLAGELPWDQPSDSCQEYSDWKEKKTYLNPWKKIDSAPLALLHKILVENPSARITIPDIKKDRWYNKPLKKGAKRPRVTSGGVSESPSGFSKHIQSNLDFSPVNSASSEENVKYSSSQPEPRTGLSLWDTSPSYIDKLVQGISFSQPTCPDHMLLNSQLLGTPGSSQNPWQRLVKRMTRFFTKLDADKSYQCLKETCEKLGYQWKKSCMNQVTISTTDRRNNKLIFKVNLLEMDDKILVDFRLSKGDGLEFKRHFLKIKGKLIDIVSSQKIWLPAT
As to conditions: at 0.1 µM.

Assay [7] concerns the target T2, Serine/threonine-protein kinase Chk1 (Homo sapiens). As to conditions: at 1 µM.
Assay [8] concerns the target Serine/threonine-protein kinase Chk2 (Homo sapiens) (UniProt O96017). As to conditions: at 0.1 µM.
Assay [9] has the same target. As to conditions: at 1 µM.
The target of assay [10] is Death-associated protein kinase 1 (Homo sapiens) (UniProt P53355). As to conditions: at 0.1 µM.
The target is the same in assay [11]. As to conditions: at 1 µM.
For assay [12], the target named is T3, Serine/threonine-protein kinase DCLK2 (Homo sapiens) (UniProt Q8N568).
T3 sequence (whole entry): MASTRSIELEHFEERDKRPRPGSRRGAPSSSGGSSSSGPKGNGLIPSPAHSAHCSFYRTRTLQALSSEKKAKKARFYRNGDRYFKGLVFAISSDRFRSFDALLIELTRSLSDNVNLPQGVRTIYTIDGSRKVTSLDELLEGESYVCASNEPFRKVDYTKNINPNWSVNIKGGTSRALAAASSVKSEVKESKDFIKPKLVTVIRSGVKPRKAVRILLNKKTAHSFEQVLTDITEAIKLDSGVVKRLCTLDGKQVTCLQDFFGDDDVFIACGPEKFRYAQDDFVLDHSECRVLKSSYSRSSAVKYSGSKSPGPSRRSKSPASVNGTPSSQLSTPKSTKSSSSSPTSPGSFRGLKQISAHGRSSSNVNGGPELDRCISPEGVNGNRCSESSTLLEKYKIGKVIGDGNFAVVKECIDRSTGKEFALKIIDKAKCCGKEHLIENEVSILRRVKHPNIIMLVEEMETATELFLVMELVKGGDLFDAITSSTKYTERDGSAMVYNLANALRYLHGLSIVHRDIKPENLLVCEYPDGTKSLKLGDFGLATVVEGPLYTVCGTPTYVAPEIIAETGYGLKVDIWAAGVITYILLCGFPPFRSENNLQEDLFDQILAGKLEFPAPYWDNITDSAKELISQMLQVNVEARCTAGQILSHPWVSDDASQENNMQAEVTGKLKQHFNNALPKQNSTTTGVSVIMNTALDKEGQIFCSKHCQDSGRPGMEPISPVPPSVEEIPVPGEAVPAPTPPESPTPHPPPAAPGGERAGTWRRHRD
As to conditions: at 0.1 µM.

For assay [13], the target named is T3, Serine/threonine-protein kinase DCLK2 (Homo sapiens). As to conditions: at 1 µM.
In assay [14] the target is MAP kinase-activated protein kinase 2 (Homo sapiens) (UniProt P49137). Particulars: at 0.1 µM.
Assay [15] shares this target. As to conditions: at 1 µM.
Assay [16] concerns the target MAP kinase-activated protein kinase 3 (Homo sapiens) (UniProt Q16644). As to conditions: at 0.1 µM.
The target is the same in assay [17]. Particulars: at 1 µM.
The target in assay [18] is Serine/threonine-protein kinase MARK1 (Homo sapiens) (UniProt Q9P0L2). Particulars: at 0.1 µM.
For assay [19] the target is unchanged. As to conditions: at 1 µM.
Assay [20] deals with MAP/microtubule affinity-regulating kinase 3 (Homo sapiens) (UniProt P27448). Particulars: at 0.1 µM.

The structures appear in SMILES notation. Values joined by “and” are separate entries in the source; they are usually repeats but may differ in a detail not shown here. Equal entries are not always repeated.

This note sets out measurements from ChEMBL document CHEMBL1961873, “Compounds: GSK PKIS; Assays: Nanosyn kinase panel” (2012).

Sequence of Calcium/calmodulin-dependent protein kinase type II subunit alpha (Homo sapiens) (Q9UQM7 whole entry): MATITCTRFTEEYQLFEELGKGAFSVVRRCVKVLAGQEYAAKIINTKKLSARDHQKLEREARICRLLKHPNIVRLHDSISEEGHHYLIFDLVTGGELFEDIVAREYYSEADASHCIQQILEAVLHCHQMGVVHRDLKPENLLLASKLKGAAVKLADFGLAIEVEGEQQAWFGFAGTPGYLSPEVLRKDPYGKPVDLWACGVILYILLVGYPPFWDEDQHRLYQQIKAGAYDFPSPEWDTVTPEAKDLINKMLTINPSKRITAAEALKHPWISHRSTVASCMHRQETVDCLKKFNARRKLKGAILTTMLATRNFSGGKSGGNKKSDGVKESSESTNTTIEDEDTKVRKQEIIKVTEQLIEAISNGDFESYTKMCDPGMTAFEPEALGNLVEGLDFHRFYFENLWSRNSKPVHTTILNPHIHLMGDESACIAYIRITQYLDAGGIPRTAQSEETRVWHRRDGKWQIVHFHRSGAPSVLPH
Sequence of MAP/microtubule affinity-regulating kinase 3 (Homo sapiens) (P27448 whole entry, looked up): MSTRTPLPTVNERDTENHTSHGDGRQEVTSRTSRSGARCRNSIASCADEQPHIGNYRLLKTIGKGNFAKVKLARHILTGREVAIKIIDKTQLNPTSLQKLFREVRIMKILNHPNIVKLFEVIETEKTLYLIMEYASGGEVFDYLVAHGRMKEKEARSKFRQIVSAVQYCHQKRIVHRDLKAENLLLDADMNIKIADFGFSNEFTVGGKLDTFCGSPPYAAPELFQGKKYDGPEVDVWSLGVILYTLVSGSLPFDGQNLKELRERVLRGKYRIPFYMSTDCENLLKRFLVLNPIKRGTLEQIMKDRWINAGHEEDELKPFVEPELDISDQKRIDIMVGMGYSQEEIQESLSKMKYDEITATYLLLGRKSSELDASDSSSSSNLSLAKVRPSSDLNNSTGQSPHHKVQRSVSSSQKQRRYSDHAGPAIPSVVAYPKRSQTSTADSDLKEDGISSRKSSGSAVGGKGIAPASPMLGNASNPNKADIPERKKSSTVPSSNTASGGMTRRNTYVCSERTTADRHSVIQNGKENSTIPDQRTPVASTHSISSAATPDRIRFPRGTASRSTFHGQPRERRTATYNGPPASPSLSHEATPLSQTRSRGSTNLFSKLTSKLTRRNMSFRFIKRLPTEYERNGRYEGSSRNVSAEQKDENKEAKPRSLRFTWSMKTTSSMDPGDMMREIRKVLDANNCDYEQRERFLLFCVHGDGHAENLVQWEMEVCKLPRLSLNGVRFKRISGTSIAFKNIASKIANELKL
Sequence of Death-associated protein kinase 1 (Homo sapiens) (P53355 whole entry, looked up): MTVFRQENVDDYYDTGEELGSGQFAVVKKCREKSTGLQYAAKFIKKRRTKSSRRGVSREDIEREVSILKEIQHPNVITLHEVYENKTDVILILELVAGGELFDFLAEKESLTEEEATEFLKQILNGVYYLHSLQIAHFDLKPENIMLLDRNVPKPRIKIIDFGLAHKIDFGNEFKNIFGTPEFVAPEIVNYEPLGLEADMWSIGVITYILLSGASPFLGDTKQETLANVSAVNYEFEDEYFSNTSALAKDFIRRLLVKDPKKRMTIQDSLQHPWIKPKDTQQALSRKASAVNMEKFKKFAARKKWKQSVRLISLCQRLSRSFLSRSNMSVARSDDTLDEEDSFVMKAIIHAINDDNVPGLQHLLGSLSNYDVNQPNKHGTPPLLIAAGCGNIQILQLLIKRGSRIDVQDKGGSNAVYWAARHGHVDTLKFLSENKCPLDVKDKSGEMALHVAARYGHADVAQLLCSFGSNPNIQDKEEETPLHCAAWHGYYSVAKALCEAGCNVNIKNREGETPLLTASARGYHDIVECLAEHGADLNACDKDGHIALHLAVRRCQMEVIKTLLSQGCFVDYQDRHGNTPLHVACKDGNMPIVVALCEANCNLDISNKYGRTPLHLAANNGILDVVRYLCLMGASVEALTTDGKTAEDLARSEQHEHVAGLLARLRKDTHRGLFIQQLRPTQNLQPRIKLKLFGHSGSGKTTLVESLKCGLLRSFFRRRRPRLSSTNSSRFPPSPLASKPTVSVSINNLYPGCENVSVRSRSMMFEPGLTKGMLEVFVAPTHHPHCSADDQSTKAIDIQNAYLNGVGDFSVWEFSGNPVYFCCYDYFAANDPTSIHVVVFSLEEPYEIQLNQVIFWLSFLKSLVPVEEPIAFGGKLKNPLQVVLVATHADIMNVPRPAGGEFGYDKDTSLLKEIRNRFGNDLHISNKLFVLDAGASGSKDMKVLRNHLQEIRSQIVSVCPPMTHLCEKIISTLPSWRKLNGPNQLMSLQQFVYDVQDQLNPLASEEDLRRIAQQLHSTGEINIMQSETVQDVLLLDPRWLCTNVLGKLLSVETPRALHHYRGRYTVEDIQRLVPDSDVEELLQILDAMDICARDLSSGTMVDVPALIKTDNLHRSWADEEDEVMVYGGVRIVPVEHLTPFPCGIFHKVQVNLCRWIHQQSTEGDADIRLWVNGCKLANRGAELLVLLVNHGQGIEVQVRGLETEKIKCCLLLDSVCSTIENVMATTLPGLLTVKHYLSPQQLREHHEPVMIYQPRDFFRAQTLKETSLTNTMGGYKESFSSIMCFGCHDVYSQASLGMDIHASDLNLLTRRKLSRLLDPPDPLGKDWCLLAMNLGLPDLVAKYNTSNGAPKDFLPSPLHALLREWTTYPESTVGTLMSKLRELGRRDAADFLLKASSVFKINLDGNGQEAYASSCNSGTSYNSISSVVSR
Sequence of MAP kinase-activated protein kinase 3 (Homo sapiens) (Q16644 whole entry, looked up): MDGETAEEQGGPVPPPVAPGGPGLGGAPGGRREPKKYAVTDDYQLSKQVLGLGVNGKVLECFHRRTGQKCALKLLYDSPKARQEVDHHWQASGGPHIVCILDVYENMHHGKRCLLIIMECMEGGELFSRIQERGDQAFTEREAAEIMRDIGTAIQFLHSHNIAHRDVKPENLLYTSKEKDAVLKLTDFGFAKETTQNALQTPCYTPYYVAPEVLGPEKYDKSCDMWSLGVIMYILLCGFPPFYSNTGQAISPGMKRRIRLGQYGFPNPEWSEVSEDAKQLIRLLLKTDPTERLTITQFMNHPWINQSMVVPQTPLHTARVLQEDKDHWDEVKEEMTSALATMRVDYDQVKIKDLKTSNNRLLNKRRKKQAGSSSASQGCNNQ
Sequence of MAP kinase-activated protein kinase 2 (Homo sapiens) (P49137 whole entry, looked up): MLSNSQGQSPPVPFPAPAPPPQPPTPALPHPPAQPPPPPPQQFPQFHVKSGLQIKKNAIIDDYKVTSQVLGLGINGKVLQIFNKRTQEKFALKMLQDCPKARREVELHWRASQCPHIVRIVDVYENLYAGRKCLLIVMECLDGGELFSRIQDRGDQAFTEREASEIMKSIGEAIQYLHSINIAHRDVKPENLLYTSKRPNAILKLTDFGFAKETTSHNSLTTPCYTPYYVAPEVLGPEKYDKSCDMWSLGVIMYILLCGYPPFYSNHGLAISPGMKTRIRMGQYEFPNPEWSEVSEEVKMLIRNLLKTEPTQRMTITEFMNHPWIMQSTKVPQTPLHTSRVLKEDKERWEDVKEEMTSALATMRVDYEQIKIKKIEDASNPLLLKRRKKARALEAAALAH
Sequence of Calcium/calmodulin-dependent protein kinase type II subunit delta (Homo sapiens) (Q13557 whole entry): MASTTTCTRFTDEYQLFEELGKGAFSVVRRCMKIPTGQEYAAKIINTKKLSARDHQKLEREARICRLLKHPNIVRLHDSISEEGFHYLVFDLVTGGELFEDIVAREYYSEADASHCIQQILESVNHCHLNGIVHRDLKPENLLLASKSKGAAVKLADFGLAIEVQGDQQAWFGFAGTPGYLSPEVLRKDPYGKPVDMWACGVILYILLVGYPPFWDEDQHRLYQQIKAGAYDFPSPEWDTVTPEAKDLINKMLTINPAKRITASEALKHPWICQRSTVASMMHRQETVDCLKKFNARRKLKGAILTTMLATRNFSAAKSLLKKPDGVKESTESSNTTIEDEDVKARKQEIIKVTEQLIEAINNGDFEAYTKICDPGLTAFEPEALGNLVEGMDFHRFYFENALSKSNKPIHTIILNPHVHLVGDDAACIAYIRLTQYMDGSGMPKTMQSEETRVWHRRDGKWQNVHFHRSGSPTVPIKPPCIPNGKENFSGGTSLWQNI
Sequence of Serine/threonine-protein kinase MARK1 (Homo sapiens) (Q9P0L2 whole entry, looked up): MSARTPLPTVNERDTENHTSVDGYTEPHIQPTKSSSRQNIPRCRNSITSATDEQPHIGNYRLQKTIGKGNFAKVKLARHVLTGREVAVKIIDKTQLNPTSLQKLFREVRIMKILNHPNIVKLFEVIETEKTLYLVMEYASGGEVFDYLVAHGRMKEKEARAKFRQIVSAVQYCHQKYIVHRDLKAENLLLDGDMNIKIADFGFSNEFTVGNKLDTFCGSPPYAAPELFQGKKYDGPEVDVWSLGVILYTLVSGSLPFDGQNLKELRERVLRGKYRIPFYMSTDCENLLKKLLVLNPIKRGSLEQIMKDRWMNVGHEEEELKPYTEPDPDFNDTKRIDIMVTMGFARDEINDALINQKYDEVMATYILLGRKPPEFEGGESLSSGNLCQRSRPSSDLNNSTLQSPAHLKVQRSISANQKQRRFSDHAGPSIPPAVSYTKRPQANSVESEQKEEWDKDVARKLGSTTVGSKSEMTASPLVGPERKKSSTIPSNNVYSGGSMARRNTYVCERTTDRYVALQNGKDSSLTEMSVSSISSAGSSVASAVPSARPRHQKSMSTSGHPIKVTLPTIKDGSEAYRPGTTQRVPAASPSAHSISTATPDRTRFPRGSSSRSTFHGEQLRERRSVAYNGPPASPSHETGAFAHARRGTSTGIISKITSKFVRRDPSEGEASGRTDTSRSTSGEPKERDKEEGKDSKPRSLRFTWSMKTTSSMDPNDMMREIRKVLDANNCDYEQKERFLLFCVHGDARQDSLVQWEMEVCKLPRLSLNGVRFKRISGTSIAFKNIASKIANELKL

Regarding `CC1=C(C(=O)Nc2ccc3[nH]nc(C)c3c2)C(c2ccc(C(F)(F)F)cc2)CC(=O)N1` (stereo not given), the inhibition – broadly, the drop in the measured response relative to a control, in per cent – amounted to 2.9% in assay [1]; 1.76% in assay [2]; 4.44% in assay [3]; 0.07% in [4]; 0.57% in [5]; 2.48% in assay [6]. Moreover, the inhibition turned out to be 2.75% in assay [7]; 1.95% in assay [8]; 6.02% in assay [9]; 3.37% in [10]; 4.3% in [11]; 1.35% in [12]. The inhibition in [13] stood at 0.55%; in assay [14] it was 1.67%; in [15] it was 0.92%; in assay [16], 0.91%; in [17], 3.08%; in [18], 1.38%. The inhibition in [19] was 3.89%; in assay [20], -1.82%.
Regarding `COc1ccccc1-c1cc(/C=C2\C(=O)Nc3ncc(Br)cc32)cc(Br)c1O`, the inhibition in assay [1] is 5.91%; in assay [2], 4.86%; in [3] it was 7.42%; in [4] it was 0.86%; in [5], 1.67%; in assay [6], 2.44%. Moreover, the inhibition in assay [7] is 3.84%; in assay [8], 4.82%; in assay [9], 6.73%; in assay [10], 0.98%; in assay [11], 4.6%; in [12], 0.85%. Also, the inhibition was 1.21% in assay [13]; 1.81% in assay [14]; 1.69% in assay [15]; 5.31% in assay [16]; 6.33% in assay [17]; 3.43% in [18]. For the same compound, the inhibition in assay [19] was determined as 7.22%; in assay [20] it was 3.34%.
On to `NC(=O)c1ccc2c(-c3ccnc(NCCCO)n3)c(-c3ccc(F)cc3)nn2c1`, for which the inhibition turned out to be 3.63% in assay [1]; 4.46% in assay [2]; 3.95% in [3]; 0.65% in [4]; 0.03% in assay [5]; 8.23% in assay [6]. The inhibition in assay [7] is 7.94%; in [8], 10.1%; in assay [9] it was 10.6%; in assay [10] it was 11.7%; in assay [11] it was 15.1%; in [12] it was 1.81%. The inhibition in [13] is 1.24%; in assay [14] it was 5.03%; in assay [15], 5.02%; in [16] it was 39.7%; in [17], 43.4%; in assay [18] it was 4.33%. Also, the inhibition was determined as 4.69% in assay [19] and 4.33% in assay [20].
With `CC1(C)CC(n2cnc(-c3ccc(F)cc3)c2-c2ccnc(N)n2)CC(C)(C)N1`, the inhibition is -1.67% in assay [1]; 0.69% in [2]; -0.31% in [3]; 0.52% in assay [4]; -0.57% in assay [5]; -3.33% in assay [6]. For the same compound, the inhibition in assay [7] was -6.27%; in assay [8], -4.96%; in assay [9] it was -4.4%; in assay [10], -7.58%; in [11] it was -7.03%; in assay [12], 2.01%. Besides, the inhibition was -7.74% in [13]; -2.49% in assay [14]; -2.73% in [15]; 21.4% in assay [16]; 26.4% in [17]; 1.88% in assay [18]. The figures for the inhibition in assay [19] and in [20] were 0.57% and 1.34%, respectively.
Regarding `CC1=C(C(=O)Nc2ccc3[nH]ncc3c2)C(c2ccc(F)cc2)N=C(c2ccc(C(F)(F)F)nc2)N1` (stereo not given), the inhibition in assay [1] is 2.04%; in assay [2], 0.67%; in assay [3], 3.6%; in [4] it was 0.82%; in [5] it was 1.17%; in [6], 0.19%. Moreover, the inhibition is 3.03% in assay [7]; 1.5% in [8]; 2.24% in [9]; 0.86% in assay [10]; 0.67% in assay [11]; -2.05% in assay [12]. In addition, the inhibition in assay [13] came to 4.18%; in assay [14], 1.36%; in assay [15] it was 0.33%; in assay [16], 1.46%; in [17], 3.59%; in assay [18], 1.66%. In addition, the inhibition is 4.38% in assay [19] and 1.04% in assay [20].
`CS(=O)(=O)Nc1ccc(-c2cc(-c3ccccc3)cc(C(N)=O)c2N)cc1`: the inhibition is -1.32% in assay [1]; 0.44% in [2]; 1.39% in assay [3]; -3.34% in assay [4]; -0.72% in assay [5]; 3.76% in assay [6]. Further, the inhibition in assay [7] is 0.63%; in assay [8], 1.07%; in assay [9], 1.94%; in assay [10] it was 2.28%; in assay [11], 1.38%; in assay [12] it was -0.48%. In addition, the inhibition came out at 1.02% in assay [13]; 1.59% in [14]; 1.42% in assay [15]; 0.37% in [16]; 2.22% in assay [17]; 0.39% in [18]. Also, the inhibition in assay [19] was 1.47%; in assay [20], -0.54%.
Regarding `Cc1c2ccc(N(C)c3ccnc(Nc4cccc(S(N)(=O)=O)c4)n3)cc2nn1C`, the inhibition in [1] stood at 4.44%; in assay [2] it was 4.36%; in [3], 5.37%; in assay [4], 0.12%; in assay [5], 0.2%; in assay [6], 3.06%. Further, the inhibition is 4.57% in assay [7]; 3.17% in [8]; 7.22% in [9]; 2.95% in assay [10]; 3.66% in assay [11]; -2.02% in assay [12]. Moreover, the inhibition in assay [13] was -1.83%; in [14], 2.01%; in [15], 1.4%; in assay [16], 3.68%; in [17], 4.05%; in assay [18], 4.13%. Further, the inhibition in [19] worked out at 7.61%; in [20] it was 5.31%.
As for `COc1ccc(Nc2ncc(-c3ccccc3)o2)cc1OC`, the inhibition in [1] is 4.71%; in [2] it was 0.93%; in assay [3] it was 8.26%; in assay [4] it was -0.62%; in assay [5], 1.46%; in assay [6], -0.04%. For the same compound, the inhibition is 50.5% in assay [7]; -0.14% in assay [8]; 2.24% in [9]; 1.44% in assay [10]; 1.47% in assay [11]; 0.15% in assay [12]. Besides, the inhibition in assay [13] is 5.3%; in assay [14], -0.12%; in assay [15] it was -0.35%; in assay [16] it was 0.05%; in assay [17] it was 0.81%; in assay [18] it was 2.68%. Besides, the inhibition was determined as 20.4% in assay [19] and 4.59% in assay [20].
Turning to `CN1CCC(C(=O)Nc2n[nH]c3nc(-c4ccc(O)cc4)c(Br)cc23)CC1`, the inhibition in [1] is 5.88% and 4.76%; in [2] it was 3.23% and 2.76%; in assay [3], 12.3% and 11.1%; in assay [4] it was -1.13% and 0.82%; in assay [5], -1.76% and 1.46%; in assay [6], 0.73% and 0.68%. Further, the inhibition in [7] was 5.31% and 2.46%; in assay [8], 3.5% and 1.61%; in [9] it was 5.98% and 3.76%; in assay [10], 2.41% and 2.49%; in [11], 2.5% and 1.28%; in assay [12], -1.57% and -0.96%. In addition, the inhibition in [13] was 5.44% and 10.2%; in [14], 1.56% and -0.15%; in [15], 1.12%; in assay [16] it was 2.88% and 0.82%; in [17], 2.79% and 1.9%; in assay [18], 3.54% and -0.23%. For the same compound, the inhibition in [19] was 8.58% and 1.5%; in [20], -0.22% and -0.59%.
